Results on 16 molecules are retold here after PubChem BioAssay (EPA / NIEHS).

The target of test [1] is Cellular tumor antigen p53 (Homo sapiens) (UniProt P04637). Nature of the test: TOX21_p53_BLA_p2_ratio: Tox21 HCT-116 p53 Agonism Beta-lactamase Assay, Ratio, Phase 2 (AID 2283592). In outline:
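HCT116 cells carrying a p53-responsive beta-lactamase reporter were plated, incubated 5 h at 37C, then dosed with compounds in DMSO (217-fold dilution) for 16 h. CCF4-AM substrate was added for 2 h at room temperature; the 460/530 nm emission ratio gave gain-of-signal activity relative to DMSO.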

Test [2] has the same target. Nature of the test: TOX21_p53_BLA_p3_ratio: Tox21 HCT-116 p53 Agonism Beta-lactamase Assay, Ratio, Phase 3 (AID 2283596). In outline:
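HCT116 p53-bla cells (4000/well) given compound in DMSO (217-fold dilution) after 5 h, incubated 16 h at 37C. CCF4-AM substrate 2 h at room temperature; 460/530 nm emission ratio, gain fitted against DMSO.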

Test [3] in a line: TOX21_p53_BLA_p4_viability: Viability Assessment in the Tox21 HCT-116 p53 Agonism Beta-lactamase Assay, Phase 4 (AID 2283597).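 Also: hits lower the luminescence signal meaning cytotoxicity.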 In outline:
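HCT116 p53-bla cells (4000/well) rested 5 h at 37C, then received compounds in DMSO (217-fold dilution) for 16 h at 37C, 5% CO2. CellTiter-Glo was added after the CCF4-AM read, and luminescence was read after 30 min at room temperature.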

Test [4] deals with Cellular tumor antigen p53 (Homo sapiens) (UniProt P04637). Nature of the test: TOX21_p53_BLA_p5_ratio: Tox21 HCT-116 p53 Agonism Beta-lactamase Assay, Ratio, Phase 5 (AID 2283599). In outline: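 HCT-116 p53-bla cells (4000/well) plated 5 h, dosed with compound (217-fold DMSO dilution) for 16 h at 37 C; CCF4-AM substrate 2 h at room temperature. Activity is the 460/530 nm emission ratio (405 nm excitation), fitted in gain-of-signal direction versus DMSO.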

Test [5] in a line: TOX21_p53_BLA_p5_viability: Viability Assessment in the Tox21 HCT-116 p53 Agonism Beta-lactamase Assay, Phase 5 (AID 2283600). In outline: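 Cells were plated at 4000/well, rested 5 h at 37C, then given compounds in DMSO (217-fold dilution) for 16 h at 37C, 5% CO2. Following the CCF4-AM beta-lactamase read, CellTiter-Glo was added and luminescence was read after 30 min at room temperature.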

Test [6] addresses Cellular tumor antigen p53 (Homo sapiens) (UniProt P04637). Briefly: TOX21_p53_BLA_p4_ratio: Tox21 HCT-116 p53 Agonism Beta-lactamase Assay, Ratio, Phase 4 (AID 2283601). The method, boiled down:
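HCT-116 p53 beta-lactamase reporter cells (4000/well) preincubated 5 h, then compound (217-fold dilution of DMSO stock) for 16 h at 37C. CCF4-AM substrate added 2 h at room temperature; 460/530 nm emission ratio fitted upward versus DMSO.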

Test [7] has as its target PGR (gene 5241) (UniProt P06401). Briefly: TOX21_PR_BLA_Followup_Agonist_ratio: Tox21 HEK293 Progesterone Receptor (PR) Agonism Beta-lactamase Follow-Up Assay, Ratio (AID 2283933). The method, boiled down: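 Agonist-mode follow-up in HEK293T cells carrying a UAS-driven beta-lactamase reporter, grown in 2% charcoal-stripped serum. Compounds act for 16 hr; activity is the ch2/ch1 cleavage ratio, with same-well CellTiter-Glo viability run in parallel.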

Test [8] has the same target. Nature of the test: TOX21_PR_BLA_Followup_Antagonist_ratio: Tox21 HEK293 Progesterone Receptor (PR) Antagonism Beta-lactamase Follow-Up Assay, Ratio (AID 2283934). In outline: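 Antagonist mode used 1 nM R5020 (final) as agonist on a beta-lactamase reporter line in HEK293T cells. Activity was taken from the substrate cleavage ratio after 16 hr exposure.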
The nature of test [9]: TOX21_PR_BLA_Followup_Agonist_viability: Viability Assessment in the Tox21 HEK293 Progesterone Receptor (PR) Agonism Beta-lactamase Follow-Up Assay (AID 2283935).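 Also: signal loss means lower viability so actives are cytotoxic.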 In outline: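 Multiplexed viability counter-screen: ATP-coupled luciferase signal measured after 30 min at room temperature, following 16 hr compound treatment of PR-UAS-bla HEK293T cells grown in charcoal-stripped serum.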

Test [10] is described as follows: TOX21_PR_BLA_Followup_Antagonist_viability: Viability Assessment in the Tox21 HEK293 Progesterone Receptor (PR) Antagonism Beta-lactamase Follow-Up Assay (AID 2283936).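 Also: hits lower the luminescence signal meaning cytotoxicity.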 The method, boiled down: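 PR-UAS-bla HEK293T cells (3,000/well, 2% charcoal-stripped FBS) given compound plus R5020 agonist, 16 h at 37C. CellTiter-Glo added after bla read, 30 min at room temperature; luminescence loss indicates cytotoxicity.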

For test [11], the target named is PGR (gene 5241) (UniProt P06401). Briefly: TOX21_PR_LUC_Followup_Agonist: Tox21 HEK293 Progesterone Receptor (PR) Agonism Luciferase Follow-Up Assay (AID 2283937; active = hit-call score of the fitted dose curve at least 0.9, where 1 is the maximum; inactive = score below 0.9). The method, boiled down:
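Agonist mode: reporter cells carrying PR-A and luciferase are treated 16 h with test compounds at 37C. Luciferase induction is measured by luminescence and fitted upward against DMSO.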

Test [12] can be described thus: TOX21_PR_LUC_Followup_Antagonist_viability: Viability Assessment in the Tox21 HEK293 Progesterone Receptor (PR) Antagonism Luciferase Follow-Up Assay (AID 2283940). The method, boiled down: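 Cellular ATP, measured with luciferase-coupled CellTiter-Glo, served as the viability endpoint after HEK293-PR-A-luc cells were exposed to test compounds for 16 h at 37C.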

Test [13] can be described thus: TOX21_PR_LUC_Followup_Agonist_viability: Viability Assessment in the Tox21 HEK293 Progesterone Receptor (PR) Agonism Luciferase Follow-Up Assay (AID 2283941).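 Also: loss of signal means cytotoxicity so actives lower viability.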 The method, boiled down: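 Luminescent ATP quantitation (CellTiter-Glo) serves as the read-out; a drop flags cytotoxic compounds. Cells are HEK293-PR-A-luc grown in 10% charcoal-stripped FBS, plated 3,000/well, and exposed to compound for 16 h.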

Test [14] has as its target Retinoic acid receptor RXR-alpha (Homo sapiens) (UniProt P19793). Nature of the test: TOX21_TR_RXR_BLA_Agonist_Followup_ratio: Tox21 Thyroid Hormone Receptor beta Retinoid X Receptor alpha (RXRa) Agonism Beta-lactamase (BLA) Follow-Up Assay, Ratio (AID 2283968). The method, boiled down: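 This follow-up tests whether responses seen in the TR GH3 luciferase agonist screen are specific, using a GAL4-driven beta-lactamase reporter for RXRa in HEK293T cells. Compound exposure lasts 16 h; signal is the cleaved/uncleaved substrate ratio.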

Test [15] in a line: TOX21_TR_RXR_BLA_Agonist_Followup_viability: Viability Assessment in the Tox21 Thyroid Hormone Receptor beta Retinoid X Receptor alpha (RXRa) Agonism Beta-lactamase (BLA) Follow-Up Assay (AID 2283970). The method, boiled down: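 In qHTS format, RXRa-bla HEK293T cells (2,500/well) received compound for 16h. ATP content was then measured with CellTiter-Glo, and responses were fitted bidirectionally relative to DMSO controls.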

Test [16] is described as follows: UKN5_HCS_SBAD2_cell_viability: Viability Assessment in the University of Konstanz (UKN) Leist Lab Neurite Outgrowth Assay in human iPSC-derived immature Dorsal Root Ganglia Neurons (UKN5) (AID 2284056; active = hit-call score of the fitted dose curve at least 0.9, where 1 is the maximum; inactive = score below 0.9). In outline:
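iPSC-derived immature peripheral neurons (SBAD2) seeded on Matrigel with CHIR99021, SU5402 and DAPT, dosed 1 h later for 24 h. Viability from Hoechst H-33342 and calcein-AM live staining, high-content imaging; bidirectional fit versus DMSO.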

A short description of test [17]: UKN5_HCS_SBAD2_neurite_outgrowth: University of Konstanz (UKN) Leist Lab Neurite Outgrowth Assay in human iPSC-derived immature Dorsal Root Ganglia Neurons (UKN5) (AID 2284070; active = hit-call score of the fitted dose curve at least 0.9, where 1 is the maximum; inactive = score below 0.9). As to conditions: actives raise or lower the signal. The method, boiled down:
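SBAD2 neurons, 24 h compound treatment, calcein-AM neurite area via HCS imaging; DMSO baseline, gain or loss of signal.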

Test [18] is described as follows: UKN2_HCS_IMR90_neural_migration: University of Konstanz (UKN) Leist Lab Neural Crest Cell Migration Assay in human induced IMR90 Pluripotent Stem Cells (UKN2) (AID 2284204; active = hit-call score of the fitted dose curve at least 0.9, where 1 is the maximum; inactive = score below 0.9). The settings on record: actives raise or lower the signal. In outline: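 iPSC-derived IMR90 neural crest cells seeded around stoppers on PLO/laminin/fibronectin; migration started in N2-S medium with EGF/FGF, compounds added after 24 h for 24 h. Migration into cell-free area imaged after calcein-AM/Hoechst staining; bidirectional fit versus DMSO.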

A short description of test [19]: UKN4_HCS_LUHMES_neurite_outgrowth: University of Konstanz (UKN) Leist Lab Neurite Outgrowth Assay in human LUHMES cells (UKN4) (AID 2284206; active = hit-call score of the fitted dose curve at least 0.9, where 1 is the maximum; inactive = score below 0.9). As to conditions: actives raise or lower the signal. In outline: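 2-day-differentiated LUHMES, 24 h cpd exposure, live calcein-AM + H-33342 stain, HCS fluorescence imaging of neurite area; DMSO = baseline, bidirectional fit.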

The nature of test [20]: UKN4_HCS_LUHMES_cell_viability: Viability Assessment in the University of Konstanz (UKN) Leist Lab Neurite Outgrowth Assay in human LUHMES cells (UKN4) (AID 2284232; active = hit-call score of the fitted dose curve at least 0.9, where 1 is the maximum; inactive = score below 0.9). The method, boiled down: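 Human dopaminergic-model LUHMES neurons were exposed to chemicals for 24 h after a 2-day differentiation. Viability was scored by imaging Hoechst H-33342 staining, with activity fitted in both directions relative to DMSO controls.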

Test [21] in a line: UKN2_HCS_IMR90_cell_viability: Viability Assessment in the University of Konstanz (UKN) Leist Lab Neural Crest Cell Migration Assay in human induced IMR90 Pluripotent Stem Cells (UKN2) (AID 2284233; active = hit-call score of the fitted dose curve at least 0.9, where 1 is the maximum; inactive = score below 0.9;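 also: viability of neural crest cells differentiated from IMR90 iPSC measured by calcein-AM fluorescence imaging; cells exposed to compound for 24 h after a 24 h migration phase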). The method, boiled down:
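Neural crest cells derived from IMR90 iPSC migrate into a stopper-free zone for 24 h in EGF/FGF medium, then are exposed to compound for 24 h. Viability assessed by calcein-AM and Hoechst staining with high-content imaging, fitted bidirectionally versus DMSO.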

Results filed as inconclusive are left out. The source made the active and inactive calls. The calls were made as follows, unless noted: active = hit-call score of the fitted dose curve at least 0.9, where 1 is the maximum; inconclusive = response in the unintended direction; inactive = score below 0.9.

Sequence of PGR (gene 5241) (P06401 whole entry, looked up): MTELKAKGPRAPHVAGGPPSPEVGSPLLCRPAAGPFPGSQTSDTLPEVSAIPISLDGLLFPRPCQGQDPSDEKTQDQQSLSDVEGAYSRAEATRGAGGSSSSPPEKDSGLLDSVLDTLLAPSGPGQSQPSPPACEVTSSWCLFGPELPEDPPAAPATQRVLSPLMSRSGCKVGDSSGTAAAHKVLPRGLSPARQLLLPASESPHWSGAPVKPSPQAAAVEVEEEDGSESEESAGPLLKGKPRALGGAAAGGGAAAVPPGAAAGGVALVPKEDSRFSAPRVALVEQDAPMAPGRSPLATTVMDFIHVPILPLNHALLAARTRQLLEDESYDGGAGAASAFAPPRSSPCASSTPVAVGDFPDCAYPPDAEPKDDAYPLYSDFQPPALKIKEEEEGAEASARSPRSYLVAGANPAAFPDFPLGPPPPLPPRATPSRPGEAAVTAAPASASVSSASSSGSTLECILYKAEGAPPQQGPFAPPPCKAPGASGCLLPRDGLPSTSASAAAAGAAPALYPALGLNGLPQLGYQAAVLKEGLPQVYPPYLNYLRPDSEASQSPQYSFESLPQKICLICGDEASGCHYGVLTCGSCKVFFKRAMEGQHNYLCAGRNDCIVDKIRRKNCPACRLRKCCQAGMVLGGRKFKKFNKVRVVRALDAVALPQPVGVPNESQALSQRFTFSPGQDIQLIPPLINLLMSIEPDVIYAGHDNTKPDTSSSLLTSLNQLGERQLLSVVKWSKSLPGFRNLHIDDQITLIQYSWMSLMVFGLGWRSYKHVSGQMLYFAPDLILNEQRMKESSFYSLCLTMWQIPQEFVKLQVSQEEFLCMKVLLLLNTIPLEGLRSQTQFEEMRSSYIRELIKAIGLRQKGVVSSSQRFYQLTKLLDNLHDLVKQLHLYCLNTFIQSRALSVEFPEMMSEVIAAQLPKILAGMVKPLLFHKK
Sequence of Cellular tumor antigen p53 (Homo sapiens) (P04637 whole entry, looked up): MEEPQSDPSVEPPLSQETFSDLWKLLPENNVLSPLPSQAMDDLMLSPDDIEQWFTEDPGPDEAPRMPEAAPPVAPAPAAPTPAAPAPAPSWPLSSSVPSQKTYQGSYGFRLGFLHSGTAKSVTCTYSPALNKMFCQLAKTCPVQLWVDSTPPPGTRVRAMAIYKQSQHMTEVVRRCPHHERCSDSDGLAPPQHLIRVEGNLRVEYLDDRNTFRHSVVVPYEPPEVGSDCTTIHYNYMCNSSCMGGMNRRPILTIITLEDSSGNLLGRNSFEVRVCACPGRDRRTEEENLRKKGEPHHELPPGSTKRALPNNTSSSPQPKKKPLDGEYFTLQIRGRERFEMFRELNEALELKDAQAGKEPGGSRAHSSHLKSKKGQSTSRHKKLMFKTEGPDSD
Sequence of Retinoic acid receptor RXR-alpha (Homo sapiens) (P19793 whole entry, looked up, the tested form may be a part): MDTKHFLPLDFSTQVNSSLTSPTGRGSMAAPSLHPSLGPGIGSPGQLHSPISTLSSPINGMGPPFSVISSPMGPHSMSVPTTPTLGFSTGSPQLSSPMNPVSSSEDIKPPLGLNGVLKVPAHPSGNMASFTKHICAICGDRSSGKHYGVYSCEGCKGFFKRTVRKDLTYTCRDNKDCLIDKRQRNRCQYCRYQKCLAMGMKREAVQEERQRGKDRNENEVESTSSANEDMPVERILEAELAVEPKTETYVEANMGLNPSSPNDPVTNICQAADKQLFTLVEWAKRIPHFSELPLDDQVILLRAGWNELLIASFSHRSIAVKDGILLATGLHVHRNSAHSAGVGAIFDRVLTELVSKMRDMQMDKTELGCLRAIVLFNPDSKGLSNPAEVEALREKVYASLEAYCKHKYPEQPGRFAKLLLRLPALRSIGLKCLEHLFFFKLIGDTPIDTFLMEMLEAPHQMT

In the case of `Nc1cc(Cl)ccc1Cl`, the result in test [1], in test [2], in test [3], in test [4], in [5] and in [6] was inactive.

As for `C#C[C@]1(O)CC[C@H]2[C@@H]3CCC4=CC(=O)CCC4=C3C=C[C@@]21CC`, the outcome in test [1], in test [2], in [3], in test [4], in [5] and in [6] was inactive. The outcome (with PGR (gene 5241) [8]; in test [9]; in test [10]; in test [12]; in [13]) was inactive. Moreover, the AC50 with PGR (gene 5241) [7] is 144 nM (active); with PGR (gene 5241) [11], 1.56 nM (active).

Turning to `CCCCCCCCCCCCCCCl`, the result in test [1], in test [2], in test [3], in test [4] and in test [6] was inactive.

On to `CCS(=O)(=O)C(C)(C)S(=O)(=O)CC`, for which the result in test [1], in test [2] and in test [4] was inactive.

In the case of `CCCC[n+]1cccc(C)c1`, the outcome in test [1], in test [2], in test [4] and in [6] was inactive.

In the case of `N[C@@H](Cc1ccc(Oc2cc(I)c(O)c(I)c2)c(I)c1)C(=O)O`, the outcome in [1], in test [2], in test [3], in [4], in [6] and in test [14] was inactive. The molecule was classed as inactive in test [15].

As to `CC(=O)Oc1ccc2c3c1O[C@H]1[C@@H](OC(C)=O)C=C[C@H]4[C@@H](C2)N(C)CC[C@@]341`, the outcome in test [1], in [2], in [3], in test [4], in test [5] and in test [6] was inactive. The call in [16], in test [17], in [18], in test [19], in test [20] and in [21] was inactive.

With `CNCC(=O)c1ccc(O)c(O)c1`, the outcome in [1], in test [2], in test [3] and in test [5] was inactive.

For `O=C1NCN(c2ccccc2)C12CCN(CCCOc1ccc(F)cc1)CC2`, the result in [1], in test [2], in [3], in test [5] and in test [6] was inactive.

With `O=[N+]([O-])c1ccc(CCl)cc1`, the outcome in [1], in [2], in test [3], in [4] and in [5] was inactive.

Regarding `Oc1ccc2c3c1O[C@H]1[C@@H](O)C=C[C@H]4[C@@H](C2)NCC[C@@]341`, the outcome in test [1], in test [2], in [3], in test [4] and in test [6] was inactive.

As to `CCCCCCBr`, the result in [1], in [2], in test [3], in [4] and in [6] was inactive.

Take `COc1ccc(C(=O)c2c(C)n(CCN3CCOCC3)c3ccccc23)cc1`: the result in [1], in test [2], in [4] and in test [6] was inactive.

As for `CCCCCCCCCBr`, the result in test [1], in test [2] and in test [5] was inactive.

As to `COP(=S)(OC)Oc1ccc(S(N)(=O)=O)cc1`, the result in [1], in test [3], in [4], in [5] and in test [6] was inactive.

For the molecule `N#CCCC#N`, the result in test [1], in [3], in [4] and in test [5] was inactive.
